According to PubChem BioAssay AID623911 (Vanderbilt High Throughput Screening Facility, 2012):
Among all 2,100 compounds or so, about 770 (37%) were called active.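 How the source made its calls: active means by-eye trace score of 1 for enhancers or -1 for inhibitors, so actives lie on both sides (some results past the limit were not filed as active); inactive means score 0, or 3 fluorescent, or 4 baseline rise.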 This is one part of the list.

Target: G protein-activated inward rectifier potassium channel 2 (Homo sapiens) + G protein-activated inward rectifier potassium channel 1 (Homo sapiens) (UniProt P48051+P48549)
Assay: GIRK1/2 thallium flux modulators, retest, confirmation, cell-based, HEK293 rmGlu8/hGIRK1/2, FluoZin-2 (AID 623911)
Details: HEK293 rmGlu8/hGIRK1/2, thallium flux FluoZin-2; actives lie on both sides; glutamate co-added at its EC20 level

G protein-activated inward rectifier potassium channel 2 (Homo sapiens) + G protein-activated inward rectifier potassium channel 1 (Homo sapiens), sequence (P48051 whole entry, looked up): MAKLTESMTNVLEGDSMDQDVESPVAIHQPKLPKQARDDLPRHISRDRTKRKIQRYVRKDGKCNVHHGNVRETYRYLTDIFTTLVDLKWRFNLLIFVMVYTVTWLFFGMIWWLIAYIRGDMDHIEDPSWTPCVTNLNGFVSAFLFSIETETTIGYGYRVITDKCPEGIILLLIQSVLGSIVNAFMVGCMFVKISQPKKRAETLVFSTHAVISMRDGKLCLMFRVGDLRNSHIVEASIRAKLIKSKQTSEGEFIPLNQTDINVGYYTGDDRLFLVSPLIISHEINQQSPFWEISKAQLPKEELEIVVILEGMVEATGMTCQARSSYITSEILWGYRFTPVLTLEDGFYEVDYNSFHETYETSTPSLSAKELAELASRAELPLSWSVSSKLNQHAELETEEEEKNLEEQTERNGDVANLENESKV
G protein-activated inward rectifier potassium channel 2 (Homo sapiens) + G protein-activated inward rectifier potassium channel 1 (Homo sapiens), sequence (P48549 whole entry, looked up): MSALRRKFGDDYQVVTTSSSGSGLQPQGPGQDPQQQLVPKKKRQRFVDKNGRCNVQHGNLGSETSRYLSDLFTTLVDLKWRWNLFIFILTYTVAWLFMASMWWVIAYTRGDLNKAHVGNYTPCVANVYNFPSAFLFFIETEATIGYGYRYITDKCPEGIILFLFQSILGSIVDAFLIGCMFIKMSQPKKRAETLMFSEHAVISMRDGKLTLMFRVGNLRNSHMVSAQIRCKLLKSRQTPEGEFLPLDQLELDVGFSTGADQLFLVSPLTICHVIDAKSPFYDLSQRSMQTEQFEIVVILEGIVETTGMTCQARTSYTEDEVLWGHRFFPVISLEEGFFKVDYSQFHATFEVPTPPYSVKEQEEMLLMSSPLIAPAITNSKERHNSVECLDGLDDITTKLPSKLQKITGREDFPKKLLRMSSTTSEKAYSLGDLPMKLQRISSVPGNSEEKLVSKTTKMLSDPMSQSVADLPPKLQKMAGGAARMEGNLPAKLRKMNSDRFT

Manual score, active:
O=c1c(-c2ccccc2)nc(-c2ccccc2)cn1O 1
CCCCn1c(N)c(C(=S)NC(=O)CC(C)(C)C)c(=O)n(C)c1=O 1
CC1CCCN(S(=O)(=O)c2ccc(C(=O)Nc3nnc(-c4ccccc4Cl)o3)cc2)C1 (stereo not given) 1
Cc1ccccc1C(=O)NNC(=S)NC(=O)c1ccc(Cl)cc1Cl 1
CCOC(=O)C1=C(CC)Nc2ccccc2N=C1NC(=O)Nc1ccc(Cl)c(Cl)c1 1
Cc1ccc(C(=O)NNC(=S)NC(=O)COc2ccccc2)cc1 1
O=P(CCCCCCCCCP(=O)(c1ccccc1)c1ccccc1)(c1ccccc1)c1ccccc1 -1
CC(Sc1nnnn1C)C(=O)Nc1ccc(Oc2ccccc2)cc1 (stereo not given) 1
COc1ccc(NC2=NC(=S)N(c3ccccc3C)C23CCCCC3)cc1 1
CCOc1ccccc1Nc1nnc(Cc2ccccc2Cl)c(=O)[nH]1 1
CCCCc1ccc(NC(=S)Nc2ccc(Cl)c(S(=O)(=O)N(C)C)c2)cc1 1
CNC(=S)N/N=C(\C)c1ccc(Cl)s1 1
c1csc(CCNc2ncnc3sc4c(c23)CCC4)c1 -1
CCOC(=O)N1CCN(C(=O)c2oc3ccc(S(=O)(=O)N4CC(C)CC(C)C4)cc3c2C)CC1 (stereo not given) -1
C=CCN1CCN(C(c2ccc(Cl)cc2)c2nnnn2CCc2ccc(OC)c(OC)c2)CC1 (stereo not given) -1
CCCN(CCC)CCCNC(=O)c1cc2c(=O)n(C)c3ccccc3c2n1C -1
CCC1(c2ccc(Cl)cc2)NC(=S)N(c2ccccc2)N1 (stereo not given) 1
COC(=O)c1sc(NC(=S)NC(=O)c2ccccc2)nc1C 1
COc1ccc(C(=O)NC(=S)NNC(=O)CCc2ccccc2)cc1 1
CCCCn1c(=S)[nH]c2c(oc3ccc(Cl)cc32)c1=O 1
CCCCn1nc(C(=O)N2CCc3ccccc32)c2ccccc2c1=O -1
Cc1cccc(NC(=S)NC(=O)c2cccs2)n1 1
Cc1ccccc1-c1nc(CN2CCC(C(=O)NCCCN3CC(C)CC(C)C3)CC2)c(C)o1 (stereo not given) -1
CC1=C(C(=O)OCC2CCCO2)C(c2ccc(C)o2)C2=C(CC(c3ccc(F)cc3)CC2=O)N1 (stereo not given) -1
O=C(NN=C1c2ccccc2-c2ccccc21)c1cccc(Br)c1 1
COCCNC(=O)CN1C(=O)CSc2ncccc21 1
Cc1ccc(NC(=S)NCc2ccccc2)cc1[N+](=O)[O-] 1
CC(C)(C)C(=O)NC(=S)NNC(=O)c1sc2ccccc2c1Cl 1
C#CC(CO)N(CCN(Cc1ccccc1)C(C#C)CO)Cc1ccccc1 (stereo not given) -1
C=CCNC(=S)Nc1sc2c(c1C(=O)OCC)CC(C)(CC)OC2 (stereo not given) 1
O=C(Oc1c(Cl)cc(Cl)c2cccnc12)c1cccc([N+](=O)[O-])c1 1
CC(C)Cn1cnc2sc3c(c2c1=N)CCCC3 -1
Cc1ccc(Nc2cc(C)nn2-c2nc(C)cc(=O)[nH]2)cc1 1
CCOC(=O)c1c(NC(=S)NC)sc2c1CC(C)(C)SC2 1
CC1Cc2ccccc2N1C(=S)NC(=O)c1ccc(Cl)cc1Cl (stereo not given) 1
CCN1CCN(CCCOc2ccc(-c3ccccc3)cc2)CC1 -1
CCn1c(SCC(N)=O)nc2sc3c(c2c1=O)CCCC3 1
Cc1ccc(N=C2CCCN2Cc2ccccc2)c(C#N)c1 -1
Cc1ccc(C)c(NC(=S)NNC(=O)c2csc3c2CCC(C)C3)c1 (stereo not given) 1

Manual score, inactive:
CCCCN(CCCC)C(=O)CSc1nnc2n(C)c(=O)c3c4c(sc3n12)CCCC4 -0.5
C=CCn1c(SCC(=O)Nc2sccc2C(N)=O)nc2ccc(Cl)cc2c1=O 0
CCOC(=O)c1cccc(-n2c(C)cc(C=O)c2C)c1 0
CCCCCCn1c(=O)[nH]c2nc3cc(N)ccc3nc2c1=O 3
O=C(NC(=S)Nc1ccccc1N1CCCC1)c1ccccc1[N+](=O)[O-] 0
CCOC(=O)C1=C(C)NC2=C(C(=O)C(C(=O)OCC)C(c3cccc(OC)c3)C2)C1c1ccccn1 (stereo not given) 0
CCSc1ccccc1C(=O)Nc1cccnc1 0
Nn1c(SC/C=C/c2ccccc2)nnc1-c1ccccn1 0
CCOC(=O)C1=C(C)N=C2SCCC(=O)N2C1c1sccc1C (stereo not given) 0
O=C(O)CCCCCNc1nc2ncn(Cc3ccccc3)c2c(=O)[nH]1 0
CCn1cc(C(=O)N2CC=C(c3ccccc3)CC2)c(=O)c2ccc(C)nc21 0
CN1C(=O)NC(c2ccccc2)C2=C1CN(Cc1ccccc1)C2=O (stereo not given) 0
CCCCOC(=O)c1ccc(NC(=S)NC(=O)c2c(Cl)cnn2C)cc1 0
COc1cc(-c2nnc(CSc3nc4ccccc4s3)o2)cc(OC)c1OC -0.5
O=C(COc1c(Br)cc(Br)c2cccnc12)N1CCc2ccccc2C1 0
Cc1c(C(=O)N2CCc3ccccc32)oc2c1C(=O)CC(C)(C)C2 0
Cc1ccc(NC(=O)c2ccc(COc3ccc4c(c3)CCC4)cc2)c(C)c1 0
CCOc1ccccc1OCCCCCc1c(C)n[nH]c1C 0
Cc1cc(NC(=O)c2ccccc2Oc2ccccc2)no1 0
CC(C)NC(=O)c1nc2ccccc2s1 0
CC(=O)c1cccc(NC(=S)NC(=O)c2cccc(C)c2)c1 0
Cc1ccc(C)c(Nc2c([N+](=O)[O-])cc(C(=O)N3CC(=O)Nc4ccccc43)cc2[N+](=O)[O-])c1 0
COC(=O)Nc1nc(C)c(C(=O)N(C)C)s1 0
COc1cccc(NC(=S)N/N=C2/CCCCc3ccccc32)c1 0.5
CCCCn1c(NC(=S)Nc2ccccc2)nc2ccccc21 0
Cc1ccccc1C(=O)Nc1ccc2nc3n(c(=O)c2c1)CCC3 0
CCN(CC)C(=S)SCC(=O)Nc1nc(=O)c2ccccc2s1 0
O=C(NC(=S)Nc1ccc(Oc2ccc(Cl)cc2)cc1)c1ccccc1 0
COC(=O)c1ccc(CSc2nnc(Nc3ccccc3OC)s2)o1 0
Cc1ccc(C(=O)c2ccc(N3CCOCC3)c(F)c2)cc1 0
COCCN=c1scc(-c2cccs2)n1/N=C/c1ccc(O)c(O)c1O 0
CC(Cc1cccs1)NC(=O)Nc1ccc(Cl)cc1 (stereo not given) 0.5
CCC1CCCCN1CCCn1c(=S)[nH]c2ccccc2c1=O (stereo not given) 0
O=C(Cn1nc(Cc2ccncc2)c2ccccc2c1=O)N1CCN(C(=O)c2ccco2)CC1 0
Cc1cccc(-n2c(O)c(/C=N/NC(=O)c3ccccc3Cl)c3ccccc3c2=O)n1 0
CCCCn1c(SCC(=O)/C(C#N)=C(\C)N)nc2ccccc2c1=O 0.5
Cc1ccc2oc(=O)c3cnn(CC(=O)N4CCc5ccccc5C4)c3c2c1 0
CCOc1ccc(C(=O)CN2CCN(S(=O)(=O)c3ccc(Br)cc3)CC2)cc1 0
Cc1cnc(NC(=O)COc2ccccc2Cl)s1 0
CC(C)CCOP(=O)(c1ccc(N(C)C)cc1)C(O)c1ccccn1 (stereo not given) 0
O=C(CSc1nc(-c2ccccc2)cc(=O)[nH]1)N1CCc2ccccc21 0
O=C(CSc1ccccc1)N(c1ccc(Br)cc1)c1nccs1 0
CC(/C=C\c1cccnc1)=C/C(=O)O 0
CCCOc1cccc(OCCSc2nc(C)cc(=O)[nH]2)c1 0
Cc1c(C(=O)O)c(=S)sn1CCOc1ccccc1 0
O=C(CCCCn1c(=O)c2ccccc2n(CC(=O)NC2CCCC2)c1=O)NCc1ccco1 0
O=c1c2ccccc2nc(SCc2cn3ccsc3n2)n1-c1ccc(F)cc1 0
CCOC(=O)CSc1cc(CSc2ccccc2)nc(-c2ccccc2)n1 0
CSc1nc(Sc2ccccc2)c2ccccc2n1 0
N[C@@H](Cc1ccccc1)c1nnc(SCc2ccccc2F)o1 0
Cc1c(N2C(=O)CS/C2=N\N=C\c2ccccc2O)c(=O)n(-c2ccccc2)n1C 0
CSc1ccc(S(=O)(=O)NCc2ccccc2Cl)cc1 0
O=C(CSc1nc(-c2ccccc2)cc(C(F)(F)F)n1)NCCN1CCOCC1 0
CCOc1[nH]n(-c2ccc(Cl)cc2)c(=O)c1C=Nc1ccc(Cl)cc1 0
CCN(CC)c1ccc2cc(C(=O)NNC(=O)c3ccc(S(=O)(=O)N4CCCCC4)cc3)c(=O)oc2c1 0
CCOC(=O)/C(C#N)=C/C1=C(N2CCCC2)CC(C)(C)OC1 0
N#CC(c1cccc(Cl)c1)c1ccc2c(C(F)(F)F)cc(C(F)(F)F)nc2n1 (stereo not given) 0
Cc1ccc(C(=O)CC(=O)COc2ccc(Cl)cc2)cc1 0
Cc1ccccc1C(=O)NC(=S)Nc1ccc(Oc2ccc(Cl)cc2)cc1 0
Clc1cccc(CSc2nnc(-c3ccccn3)n2Cc2ccco2)c1 0
CCOC(=O)Cn1c(=O)oc2cc(S(=O)(=O)NCCCc3ccccc3)ccc21 0
O=C1C2C3C=CC(C3)C2C(=O)N1/N=C/c1cn(Cc2ccccc2)c2ccccc12 (stereo not given) 0
O=C(COC(=O)C1CC2C=CC1C2)Nc1ccc2c(c1)OC(F)(F)O2 (stereo not given) 0
O=C1Nc2ccccc2C12OCC1(CO2)COC2(OC1)C(=O)Nc1ccccc12 (stereo not given) 0
O/N=C/c1cc(Cl)ccc1OCc1cccc2ccccc12 0
COc1cccc(-n2c(SCC(=O)NCCC3=CCCCC3)nc3n[nH]c(C)c3c2=N)c1 -0.5
CCCC(c1c(C)n(C)n(-c2ccccc2)c1=O)c1c(C)n(C)n(-c2ccccc2)c1=O 0
COC(=O)c1ccc2c(=O)n(C3CCCCC3)c(SCC#N)nc2c1 0
Cc1ccc(NC(=S)NNc2ncc(C(F)(F)F)cc2Cl)c(C)c1 0
COc1ccc(Nc2nc(C)cc(C)c2C#N)cc1OC 0
CCOc1ccc(N2C(=O)/C(=C/c3cc(OC)c(OC)c(OC)c3)N(CC(=O)OC)C2=S)cc1 0
